Measurements taken from PubChem BioAssay AID743327 (National Center for Advancing Translational Sciences (NCATS), 2014).
Active and inactive are the calls of the source. A call without a number means that no potency is given here. Calls follow the shape of the full dose curve. Where a SMILES comes first, the peptide text is derived from it. [ ]: non-standard residue; d: D form. Orn = NCCC[C@H](N)C(=O)O

assay: qHTS profiling of Chloroquine Analogs as inhibitors of Plasmodium falciparum (HB3) proliferation; conditions: P. falciparum HB3 proliferation; series mostly up to 28.7 µM
Text: Plasmodium falciparum is a virulent malarial parasite that kills 1-2 million people worldwide each year. Transmitted by mosquitoes, the sporozoite form of the parasite enters the blood stream to infect hepatocytes, where they become merozoites that infect red blood cells (erythrocytes). Within erythrocytes, merozoites begin a […] cycle of growth and division, after which the parasite is released to infect new red blood cells. Gametocytes, which form within erythrocytes as well, circulate in the bloodstream and are ingested by the mosquito, thereby completing the life cycle. To profile malarial isolates for differential chemical responses and to identify inhibitors of malarial growth, an assay that measures P. falciparum growth and replication within erythrocytes was employed. This assay uses a DNA binding fluorescent dye (SYBR Green) to detect parasite DNA following cell lysis. Because mature erythrocytes lack DNA, only Plasmodium-derived DNA is detected.
The SYBR Green viability assay was adapted from a method described previously (Plouffe et al., 2008). For screening 3 ul culture medium was dispensed into 1536 well black clear bottom plates (Aurora Biotechnologies) using a Multidrop Combi (Thermo Fisher Scientific Inc.), 23 nL compounds in DMSO were added by a pin tool (Kalypsys), and 5 ul of erythrocytes infected with P. falciparum (0.3% parasitemia, 2.5% hematocrit final concentration) were added. The plates were incubated at 37 C in a humidified incubator in 5% CO2 for 72 h, and 2 ul lysis buffer (20 mM Tris HCl, 10 mM EDTA, 0.16% saponin, 1.6% triton X, 10X SYBR Green I supplied as 10,000X […] by Invitrogen) was added to each well. The plates were mixed for 25 sec with gentle shaking and incubated overnight at room temperature in the dark. The following morning, fluorescence intensity at 485(14) nm excitation and 535(25) nm emission wavelengths was measured on an EnVision (Perkin Elmer) plate reader. Plate reads were normalized relative to the control inhibitor (0.29 uM artemisinin) and vehicle (DMSO) wells present on each plate and then corrected by an algorithm using vehicle-only control plates at the beginning and end of the compound plate stack.

Compound | Potency
O=C(Nc1ccc(Cl)cc1)Nc1ccc(Cl)c(Cl)c1 | 2110 nM (active)
CC(C)C[C@@H]1NC(=O)[C@H](CCCN)NC(=O)[C@H](C(C)C)NC(=O)[C@@H]2CCCN2C(=O)[C@@H](Cc2ccccc2)NC(=O)[C@H](CC(C)C)NC(=O)[C@H](CCCN)NC(=O)[C@H](C(C)C)NC(=O)[C@@H]2CCCN2C(=O)[C@@H](Cc2ccccc2)NC1=O (cyclo(V[Orn]L[dF]PV[Orn]L[dF]P)) | inactive
CNC(=O)c1cc(Oc2ccc(NC(=O)Nc3ccc(Cl)c(C(F)(F)F)c3)cc2)ccn1 | 4210 nM (active)
C[C@@H]1Cc2c([nH]c3cc(Cl)c(F)cc23)[C@]2(N1)C(=O)Nc1ccc(Cl)cc12 | inactive
COc1cc2c(Nc3ccc(NC(=O)c4ccccc4)cc3)ncnc2cc1OCCCN1CCOCC1 | inactive
CCCCCCCCCCOc1cc2c(=O)c(C(=O)OCC)c[nH]c2cc1OCC | inactive
CN(C)CC/C=C1\c2ccccc2COc2ccccc21 | 2540 nM (active)
CC(C)(C)c1cc(O)c(CN)c(C(C)(C)C)c1 | 150 nM (active)
Cc1oncc1C(=O)Nc1ccc(C(F)(F)F)cc1 | inactive
C[C@@H]1[C@@H](CC(C[C@H]2O[C@@H]3O[C@]4(C)CC[C@@H]5[C@H](C)CC[C@@H]([C@H]2C)[C@@]35OO4)C[S+](=O)([O-])c2ccc(COC(=O)N(C)C)cc2)O[C@@H]2O[C@]3(C)CC[C@H]4[C@H](C)CC[C@@H]1[C@@]24OO3 (stereo not given in full) | 6.7 nM (active)
C[C@@H]1[C@@H](C(=O)C[C@H]2O[C@@H]3O[C@]4(C)CC[C@@H]5[C@H](C)CC[C@@H]([C@H]2C)[C@@]35OO4)O[C@@H]2O[C@]3(C)CC[C@H]4[C@H](C)CC[C@@H]1[C@@]24OO3 | inactive
CN1CCN(CCCN2c3ccccc3Sc3ccc(S(=O)(=O)N(C)C)cc32)CC1 | 716 nM (active)
C#C[C@]1(O)CC[C@@H]2[C@H]3CCC4=CC(=O)CC[C@H]4[C@H]3C(=C)C[C@@]21CC | 749 nM (active)
Oc1cc(Cl)ccc1Oc1ccc(Cl)cc1Cl | 1880 nM (active)
O[C@H](c1cc(C(F)(F)F)nc2c(C(F)(F)F)cccc12)[C@H]1CCCCN1 | inactive
CNCCC(Oc1ccccc1OC)c1ccccc1 (stereo not given) | 3350 nM (active)
CCCCN(CCCC)CC(O)c1cc(Cl)cc2c1-c1ccc(Cl)cc1C2=Cc1ccc(Cl)cc1 (stereo not given) | inactive
NC(=NCc1ccccc1)NC(=O)c1nc(Cl)c(N)nc1N | inactive

Compound | Potency
Clc1ccc(COC(Cn2ccnc2)c2ccc(Cl)cc2Cl)c(Cl)c1 (stereo not given) | inactive
COc1ncnc(NS(=O)(=O)c2ccc(N)cc2)c1OC | 1500 nM (active)
COCC(=O)O[C@]1(CCN(C)CCCc2nc3ccccc3[nH]2)CCc2cc(F)ccc2[C@@H]1C(C)C | 1500 nM (active)
O=C(O)c1cn(C2CC2)c2cc(N3CCNCC3)c(F)cc2c1=O | inactive
COc1cc2c(cc1C(F)(F)F)N(C(=O)Nc1cc(F)cc(-c3cccnc3)c1)CC2 | 3350 nM (active)
CCN(CC)CCCC(C)Nc1ccnc2cc(Cl)ccc12 (stereo not given) | inactive
CO[C@H]1O[C@@H]2O[C@@]3(C)CC[C@@H]4[C@@H](C)CC[C@@H]([C@H]1C)[C@@]24OO3 | inactive
CC(CNC1CCCCC1)OC(=O)c1ccccc1 (stereo not given) | inactive
CC1=CC(=O)c2ccccc2C1=O | 2370 nM (active)
O=C(C[C@@H]1NCCC[C@@H]1O)Cn1cnc2ccccc2c1=O | inactive
C=Cc1c(C)c2cc3nc(cc4[nH]c(cc5nc(cc1[nH]2)C(C)=C5CCC(=O)OC)c(CCC(=O)O)c4C)[C@@]1(C)C3=CC=C(C(=O)OC)[C@H]1C(=O)OC | inactive
Cn1cncc1[C@@](N)(c1ccc(Cl)cc1)c1ccc2c(c1)c(-c1cccc(Cl)c1)cc(=O)n2C | inactive
C=CC(C)=C[C@@]1(C)SC(=O)C(C)=C1O | inactive
CN1C[C@H](C(=O)N[C@]2(C)O[C@@]3(O)[C@@H]4CCCN4C(=O)[C@H](Cc4ccccc4)N3C2=O)C[C@@H]2c3cccc4[nH]cc(c34)C[C@H]21 | 530 nM (active)
CN(C)c1ccc2nc3ccc(=[N+](C)C)cc-3sc2c1 | 4.9 nM (active)
CN(C)CCOC(c1ccccc1)c1ccccc1 | inactive
COc1cccc(CCc2ccccc2OCC(CN(C)C)OC(=O)CCC(=O)O)c1 (stereo not given) | 2980 nM (active)
